# Rows were chosen to be rich in hits. Some 1.1% of all compounds tested hit in one or more screens of this group.
# Bfl-1 A1 inh – inhibitors of the anti-apoptotic protein A1, read as caspase activation; caspase activation, % (test concentration not listed); MEF A1-2A-BIM cells, Caspase-Glo 3/7 luminescence, 3 h; percent of clofoctol response, vehicle zero; AID 2462; hit rate 0.066% among 330,000;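 active = over half of replicate activation scores above 10%, or exactly half above 10 with the replicate mean above 10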
# HTR5A inv ctr – counter-screen for OPRM1-OPRD1 inverse agonists: human HTR5A inverse agonism | P47898 | HTR5A cell line, luminescence | inhibition, % at 9.3 µM | hit rate 0.083% among 340,000 | AID 504634; in the data active = inhibition mostly above about 23%, no sharp cut-off; inactive = mostly below about 18%;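 also: 0% = cells with DMSO and 100% = no-cell wells with DMSO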
# Target sequence (P47898 whole entry, looked up): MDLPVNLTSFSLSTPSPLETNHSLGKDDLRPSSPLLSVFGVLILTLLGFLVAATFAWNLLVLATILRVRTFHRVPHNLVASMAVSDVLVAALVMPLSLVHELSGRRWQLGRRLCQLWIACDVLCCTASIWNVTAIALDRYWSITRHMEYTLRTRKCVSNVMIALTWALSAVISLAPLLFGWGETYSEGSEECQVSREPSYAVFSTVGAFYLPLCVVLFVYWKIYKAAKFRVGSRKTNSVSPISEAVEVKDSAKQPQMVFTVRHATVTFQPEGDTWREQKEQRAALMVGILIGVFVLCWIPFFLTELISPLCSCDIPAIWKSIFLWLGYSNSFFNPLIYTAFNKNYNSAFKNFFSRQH
# HTR5A ag – activates human HTR5A in OPRM1-OPRD1 agonist counter-screen; hit rate 0.61% among 340,000; AID 504692; HTR5A agonist assay, luminescence, cell-based; activation, % at 9.3 µM; in the data active = activation mostly above about 9.5%, no sharp cut-off; inactive = mostly below about 7.6%;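 also: 0% = cells with vehicle only and 100% = reference agonist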
# MOR-DOR ag-1 – OPRM1-OPRD1 heterodimerization agonism; P35372+P41143; cells, luminescence; activation, % at 9.3 µM; hit rate 0.3% among 340,000; AID 504326;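 also: 0% = vehicle-treated cells and 100% = reference agonist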
# OPRM1-OPRD1 inv – inverse agonist of human OPRM1-OPRD1 heterodimerization | inhibition, % at 9.3 µM | hit rate 0.21% among 340,000 | cell-based MOR-DOR heterodimer luminescence, inverse agonism | AID 504357; in the data active = inhibition above about 22%, passing the limit was not always enough;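 also: 0% = cells with DMSO and 100% = wells without cells with DMSO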
# MOR-DOR ag-2 – opioid heterodimer agonism, HTR5A counter-screen. U2OS counter-screen cells, complementation luminescence, 3 h. activation, % at 9.3 µM. AID 504913. shares compounds with HTR5A ag. hit rate 13% among 800
# HTR5A ag confirm – HTR5A (human) agonism, confirmation; HTR5A agonist cell assay, luminescence; hit rate 17% among 800; activation, % at 9.3 µM; AID 504915; shares compounds with HTR5A ag; in the data active = activation above about 17%;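 also: 0% = cells with vehicle only and 100% = full reference agonist response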
# * hit, by the source's call; . = no result shown. Rule as the data show it, unless noted: active = activation above about 18%; inactive = the rest.
SMILES,Bfl-1 A1 inh,HTR5A inv ctr,HTR5A ag,MOR-DOR ag-1,OPRM1-OPRD1 inv,MOR-DOR ag-2,HTR5A ag confirm
O=C(NCCc1c[nH]c2ccccc12)C(=O)NCC1OCCN1S(=O)(=O)c1cc(F)ccc1F (centres undefined),-0.6,-6.5,34.3*,0.8,-4.1,0.6,44.7*
CCOC(=O)C1(Cc2ccccc2C)CCCN(C(=O)CCn2nccc2C)C1 (centres undefined),0.0,-9.5,3.4,-1.1,5.7,.,.
CCN(CC)S(=O)(=O)c1cccc(C(=O)N/N=C(\C)c2cccs2)c1,-1.0,-1.6,0.6,-1.1,5.6,.,.
CN(CC(=O)Nc1ccc(F)cc1)C(=O)C1Cc2ccccc2CN1S(C)(=O)=O (centres undefined),.,10.5,-4.3,-3.3,17.3,.,.
Cc1ccc(C)c(C(=O)COC(=O)CNS(=O)(=O)c2ccccc2)c1,-0.1,-0.2,0.1,0.1,-0.6,.,.
CCOc1ccc(CNC(=O)NS(=O)(=O)c2ccc(OC)cc2)cc1,-0.4,-49.8,15.4*,1.0,-5.3,23.3*,4.4
Cc1cc(F)ccc1S(=O)(=O)N1CCCOC1CNC(=O)C(=O)NCCc1c[nH]c2ccccc12 (centres undefined),0.6,-74.9,16.2*,-0.8,4.5,42.8*,4.0
COc1ccccc1OCC(=O)Nc1ccc(NC(=O)COc2ccccc2OC)cc1,-0.5,-58.3,24.3*,-0.8,4.1,-0.1,-0.9
Cc1nn(-c2ccc(Cl)cc2)c2sc(C(=O)N3CCN(c4ccccn4)CC3)cc12,0.5,-55.9,22.0*,-2.5,14.1,1.1,-1.1
O=S(=O)(c1ccc(S(=O)(=O)N2CCCN(Cc3ccccc3)C2)cc1)N1CCCCCC1,0.2,-4.4,15.0*,-2.2,11.5,0.4,3.2
Cc1ccc(S(=O)(=O)N2CCOC2CNC(=O)C(=O)NCCc2c[nH]c3ccccc23)cc1 (centres undefined),-0.2,-117.9,53.7*,0.1,-1.0,0.2,-1.6
CNC(=O)C(=O)NCC1OCCCN1S(=O)(=O)c1cccs1 (centres undefined),0.5,1.0,3.7,-1.1,5.4,.,.
Fc1ccc(CN2CCN(C(c3ccccc3)c3ccccc3)CC2)cc1,1.7,3.8,-1.1,15.6,-75.6,.,.
Cn1cc(S(=O)(=O)NCc2cccs2)c(=O)n(C)c1=O,2.0,-58.5,19.2*,-0.9,5.4,1.3,-1.4
O=C(NCCc1c[nH]c2ccccc12)C(=O)NCC1OCCCN1S(=O)(=O)c1cccs1 (centres undefined),0.1,-73.0,30.9*,0.2,-1.7,0.9,-6.2
Cc1nc2cc(NC(=O)N3c4ccccc4CC3C)ccc2n1C (centres undefined),-2.4,-57.9,22.4*,-2.5,14.1,0.9,24.4*
O=C(NCCCO)C(=O)NCC1OCCCN1S(=O)(=O)c1cccs1 (centres undefined),1.5,-43.6,17.0*,-0.9,3.6,-0.1,-1.8
Cc1cc(S(=O)(=O)Nc2ccc(N(C)C)cc2)c(C)s1,0.3,9.1,-0.8,2.0,-11.1,.,.
O=C(Nc1ccc(S(=O)(=O)Nc2ccccn2)cc1)c1ccc(Cl)cc1Cl,0.5,7.2,-2.7,-0.2,1.2,.,.
CC(Oc1cccc(F)c1)C(=O)Nc1ccc(N2CCOCC2)cc1 (centres undefined),-1.0,-47.6,17.2*,-0.3,1.4,1.5,0.4
CCOC(=O)/C(C#N)=C/Nc1ccccc1OC,-5.7,0.4,16.7*,0.8,-4.7,4.2,-2.0
C=CCn1c(NCc2ccc(OC)cc2O)nc2ccccc21,0.6,0.4,-0.1,-1.1,5.2,.,.
CCOC(=O)CSc1nc2ccc(N3CCOCC3)cc2c(=O)n1Cc1ccccc1,-0.4,-9.3,3.4,0.7,-2.9,.,.
COc1cc(C#Cc2c(-c3cncn3C)n(C)c3ccc(-c4ccc(CN5CCOCC5)cc4)cc23)cc(OC)c1,-0.4,-26.5,16.4*,2.0,-11.4,19.6*,4.1
O=C(CCN1C(=O)/C(=C/c2ccccc2)SC1=S)NCCCN1CCOCC1,-0.5,-23.4,8.2,2.2,-14.0,.,.
SMILES,Bfl-1 A1 inh,HTR5A inv ctr,HTR5A ag,MOR-DOR ag-1,OPRM1-OPRD1 inv,MOR-DOR ag-2,HTR5A ag confirm
Cc1ccc2[nH]c(=O)c3cc(C(=O)N(CCCOC(C)C)Cc4ccco4)sc3c2c1,-1.4,-82.7,27.2*,5.8,-34.4,11.0,13.0
CCN(CC)CCN(C(=O)c1ccc2c(c1)OCCO2)c1nc2ccc(C)cc2s1,0.7,0.4,3.9,1.4,-7.5,.,.
Cc1cccc(C)c1OCc1cc(C(=O)NCC2CCCCC2)no1,0.0,-5.8,-0.8,3.0,-16.1,.,.
COC(=O)c1cc(NC(=O)CC2SC(=Nc3ccccc3)N(CCc3c[nH]c4ccccc34)C2=O)cc(C(=O)OC)c1 (centres undefined),0.1,-11.2,4.2,-1.1,6.7,.,.
O=C(NCCc1c[nH]c2ccccc12)C(=O)NCC1OCCCN1S(=O)(=O)c1ccc(F)cc1 (centres undefined),0.4,-58.9,16.1*,-1.5,7.7,3.7,24.3*
Cc1ccc(C(=O)c2c3ccc([N+](=O)[O-])cc3[n+]([O-])n2CCCC(N)=O)cc1,0.7,-43.0,16.9*,5.0,-27.5,-0.9,0.5
CCOc1ccc(S(=O)(=O)NN)cc1,0.9,-85.2,14.4*,-2.9,17.3,-1.9,0.3
CCOC(=O)c1cc2sc(C)cc2n1CC(=O)NCc1ccc(F)cc1,0.6,-22.1,20.4*,8.1,-46.6,3.4,5.5
COC(=O)c1cc(NS(=O)(=O)c2ccc(N3CCOCC3)c(N)c2)cc(C(=O)OC)c1,0.0,-52.2,15.0*,4.2,-21.8,5.3,-11.9
O=C(Nc1ccc(N2CCN(C(=O)c3cccs3)CC2)cc1)c1ccc(Br)o1,-0.3,-40.6,16.2*,0.1,-0.2,5.3,0.5
CCCCC(CCC(=O)Nc1ccc(C(=O)OC)cc1)C(=O)O (centres undefined),-1.1,-39.7,1.6,-4.3,18.3,.,.
COc1ccc(N2CCN(c3nc4cc(C)ccc4cc3C=O)CC2)cc1,0.7,1.9,3.6,2.9,-18.2,.,.
O=c1c2c3nc4ccccc4nc3n(CCN3CCOCC3)c2ncn1CCN1CCOCC1,.,10.0,6.1,-2.4,12.5,.,.
O=C(N/N=C1\NC(=O)C(CO)(CO)S1)c1ccccc1,0.2,-3.5,-1.3,-2.0,9.8,.,.
CC(C)(C)NC(=O)CSCc1c(Cl)cccc1Cl,1.5,12.2,-0.7,-0.9,6.2,.,.
NC[C@H](Cc1ccccc1)NCCCCC1CCCCC1,0.0,-13.8,-1.4,0.7,-4.0,.,.
